The values that follow come from PubChem BioAssay.

Results with a measured potency or affinity are listed apart. Calls of active or inactive are those of the source. No rule for the calls is given here.

The target of the experiment is Melanocortin receptor 4 (Homo sapiens) (UniProt P32245). Kind of experiment: blockade of melanocortin 4 receptor signaling – cell-based, plate reader, cherry pick, counter-screen for LGR2 antagonist project, dose response (AID 743444). The note with it: MC4R-expressing cells, antagonist mode; series mostly up to 35 µM; activity change, negative = inhibition: at the top concentration.
With `CC(C)(C)c1nc2ccc(Cl)cn2c1CC1CCCCC1`, the “activity change, negative = inhibition” value is -36.7% (inactive). As to `COc1ccc(-c2cc(C(F)(F)F)nc(S(=O)(=O)CCCC(=O)Nc3cccc(O)c3)n2)cc1OC`, the “activity change, negative = inhibition” value was 84.3% [at 16 µM] (inactive). In the case of `CCOc1cccc2sc(Nc3nc4ccc(NC(C)=O)cc4s3)nc12`, the “activity change, negative = inhibition” value was 63.6% (inactive).

For the molecule `COc1ccc(CCNC(=O)C2CCN(S(=O)(=O)c3ccc(Cl)cc3)CC2)cc1OC`, the “activity change, negative = inhibition” value is 48.3% (inactive). Regarding `CCOCCCn1c(SCc2nc3ccccc3s2)nc2ccccc2c1=O`, the “activity change, negative = inhibition” value was 9.56% (inactive). `Cc1ccc(NC(=O)c2ncn(CC(=O)N3CCN(c4ccccn4)CC3)n2)cc1C`: the “activity change, negative = inhibition” value is 43.8% (inactive). `O=C(C[C@@H]1C[C@H]2c3cc(NC(=O)c4ccc5c(c4)OCO5)ccc3O[C@H]2[C@@H](CO)O1)NCc1ccc(Oc2ccccc2)cc1`: the “activity change, negative = inhibition” value is 8.8% [at 16 µM] (inactive). For the molecule `Cc1ccc(S(=O)(=O)Nc2ccc3c(c2)C(=O)N([C@H](C)CO)C[C@@H](C)[C@H](CN(C)S(=O)(=O)c2cccs2)OCCCC[C@@H](C)O3)cc1`, the “activity change, negative = inhibition” value is -10.1% (inactive). As for `CCOc1cc(/C=C/C(=O)Nc2ccc(C(=O)NCCN(CC)CC)cc2)ccc1OCC(C)C`, the “activity change, negative = inhibition” value was -2.18% (inactive).

Take `CC(C)OC(=O)c1ccc(NCc2cc(O)ccc2O)cc1Cl`: the “activity change, negative = inhibition” value was 36.8% (inactive).

In the case of `CC(C)c1ccc2c(c1)C(N1CCNCC1)Cc1ccc(F)cc1S2` (centres undefined), the “activity change, negative = inhibition” value was 21.3% (inactive).

Turning to `O=C(CSc1nc2ccccc2[nH]1)Nc1nc(-c2cccc(Br)c2)cs1`, the “activity change, negative = inhibition” value is 29.1% (inactive).

Turning to `C[C@H]1CCCCO[C@@H](CN(C)C(=O)Nc2ccc(C(F)(F)F)cc2)[C@@H](C)CN([C@@H](C)CO)C(=O)c2cc(NC(=O)CCC(F)(F)F)ccc2O1`, the “activity change, negative = inhibition” value was -21.9% (inactive). Turning to `N#C[C@@H]1[C@H](c2ccc(C#Cc3cccc(F)c3)cc2)[C@@H](CO)N1C(=O)C1CC1`, the “activity change, negative = inhibition” value was -26.4% (inactive).
